RecA intein inh: inhibitors of M. tuberculosis RecA intein splicing | cell-free RecA intein splicing, fluorescence | inhibition, % (concentration not given with the values) | 290,000 tested, 0.75% active | AID 2221; in the data active = inhibition above about 30%;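 also: 0% = vehicle wells and 100% = reference inhibitor control wells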
Target sequence (P9WHJ3 whole entry, looked up): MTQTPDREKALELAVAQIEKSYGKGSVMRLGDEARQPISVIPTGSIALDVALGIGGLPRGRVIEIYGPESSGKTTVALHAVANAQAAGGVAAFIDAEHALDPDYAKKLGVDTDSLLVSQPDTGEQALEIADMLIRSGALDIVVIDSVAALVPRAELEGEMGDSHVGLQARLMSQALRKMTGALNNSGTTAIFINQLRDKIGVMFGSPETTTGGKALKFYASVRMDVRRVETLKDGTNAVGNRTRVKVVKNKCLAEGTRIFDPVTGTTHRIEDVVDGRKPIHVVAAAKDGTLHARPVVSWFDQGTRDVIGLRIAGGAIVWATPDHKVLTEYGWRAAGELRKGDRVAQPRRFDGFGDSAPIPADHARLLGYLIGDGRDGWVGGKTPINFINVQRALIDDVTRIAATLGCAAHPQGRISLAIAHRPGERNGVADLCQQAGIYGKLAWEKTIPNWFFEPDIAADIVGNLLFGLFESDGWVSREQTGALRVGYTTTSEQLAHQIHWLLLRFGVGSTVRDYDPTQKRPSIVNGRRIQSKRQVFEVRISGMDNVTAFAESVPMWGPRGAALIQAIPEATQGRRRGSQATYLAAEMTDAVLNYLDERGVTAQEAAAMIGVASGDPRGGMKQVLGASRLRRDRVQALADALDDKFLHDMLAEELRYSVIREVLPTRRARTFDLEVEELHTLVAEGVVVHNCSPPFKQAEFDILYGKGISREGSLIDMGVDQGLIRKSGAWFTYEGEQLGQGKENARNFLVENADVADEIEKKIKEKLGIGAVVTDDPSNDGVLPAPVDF
PriA SSB inh: K. pneumoniae PriA-SSBct interaction inhibition. AlphaScreen SSBct-PriA binding, biotinylated peptide. 430,000 tested, 0.6% active. AID 1272365. inhibition, % at 33 µM; in the data active = inhibition mostly above about 37%, no sharp cut-off; inactive = mostly below about 20%;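 also: plate controls were negative control peptide for no effect and reference peptide for full effect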
CCHF vOTU inh: CCHFV vOTU protease inhibition; Pep-AMC fluorescence; inhibition, % at 11.5 µM; 370,000 tested, 0.55% active; AID 651958; in the data active = inhibition above about 30%; also: 0% = vehicle wells with enzyme and 100% = no enzyme wells
SARS 3CLpro inh: SARS-CoV 3CLpro protease inhibition | P0C6X7 | recombinant SARS-CoV 3CLpro, quenched FRET peptide cleavage | inhibition, % at 6 µM | 290,000 tested, 0.14% active | AID 1706; in the data active = inhibition above about 12%
DUSP3 inh: DUSP3 (human) phosphatase inhibition. P51452. recombinant VHR phosphatase, pNPP absorbance. inhibition, % at 13.3 µM. 290,000 tested, 0.52% active. AID 1654; in the data active = inhibition above about 50%
An asterisk follows results filed as active; / = no result shown; ! = not confirmed by another sample. Shown are actives, neighbours in structure and some others; about 1.7% of the full set was active somewhere.

SMILES | RecA intein inh | PriA SSB inh | CCHF vOTU inh | SARS 3CLpro inh | DUSP3 inh
COc1cccc(-c2nc(CS(=O)CC(=O)NC(C)CCc3ccccc3)c(C)o2)c1 (centres undefined) | 3.0 | -12.0 | 4.5 | -2.3 | 19.0
CN(C1CC1)S(=O)(=O)c1ccc(C(=O)Nc2nnc(Cc3cccs3)o2)cc1 | / | 74.0* | / | / | /
COc1ccccc1Nc1nc(-c2ccccn2)cs1 | / | 26.2 | / | / | /
CN1C=C/C(=C\c2cc[n+](C)c3ccccc23)c2ccccc21 | 70.6* | 8.9 | 18.9 | -4.8 | 3.3
C/C(=N\NC(=O)c1ccc(F)cc1)c1ccccn1 | -1.6 | / | -0.2 | 1.1 | 2.4
CCc1cc(C(=O)N2CCCC(CCC(=O)N3CCN(c4ccccn4)CC3)C2)no1 (centres undefined) | -0.3 | 4.3 | 21.3 | 0.8 | 11.1
CCC(C)(C)NC(=O)C(c1ccccc1Cl)N(C(=O)CCC(=O)Nc1cc(C)on1)C1CC1 (centres undefined) | -2.8 | 49.0* | 8.6 | 2.6 | 21.4
CCCCN1C(=O)Cc2c1nc(N)c1c(N)nc(N(CCC)CCC)c(C#N)c21 | / | 38.9* | -2.1 | -1.3 | 22.6
CCCCOc1ccc(C(=O)C(CN2CCOCC2)c2ccccc2)cc1 (centres undefined) | 31.6* | -7.2 | 8.1 | 3.0 | 7.5
O=C(Nc1ccc(-c2ccc3nnc(-c4ccccn4)n3n2)cc1)c1cccnc1Cl | / | 87.0* | / | / | /
COc1cc(C(=O)c2ccccc2)c([N+](=O)[O-])cc1OC | -21.9 | -7.8 | -13.7 | -1.0 | 13.3
COc1ccc2[nH]c3c(SCC(=O)Nc4ccc(Br)cc4F)ncnc3c2c1 | / | 0.0 | / | / | /
c1ccc(N=Nc2ccc3cccccc2-3)cc1 | 0.4 | 50.8* | -3.9 | / | /
COc1ccc(-c2cc(C#N)nc(Cl)n2)cc1 | 40.5* | 3.6 | 3.8 | -7.2 | 13.8
COc1ccc(S(=O)(=O)N2CCN(c3nc4c(OC)ccc(Cl)c4s3)CC2)cc1 | / | 10.0 | / | / | /
Cc1cccc(/C=C(\c2nc3ccccc3[nH]2)S(=O)(=O)c2ccccc2)c1 | 6.2 | 8.4 | 3.3 | 2.9 | 13.3
COc1cc2c(cc1NCc1ccc3c(c1)OCO3)oc1ccccc12 | 1.3 | 21.2 | -0.2 | 1.6 | -4.4
CC(=O)NNC(=O)c1[nH]c2ccc(Cl)cc2c1-c1ccccc1 | / | 2.0 | -5.5 | 0.2 | 15.5
CC(=O)N1CCc2c(sc(NC(=O)Cc3ccc(F)cc3)c2C#N)C1 | 0.3 | 60.1* | -0.5 | 3.6 | -9.1
CN(C)CCCN(C(=O)c1ccc(S(=O)(=O)N(C)C2CCCCC2)cc1)c1nc2ccc(F)cc2s1 | 4.9 | 4.2 | 7.9 | -2.0 | 10.1
O=c1c2ccccc2c2ccccc2c(=O)n1-c1ccc(F)c(Cl)c1 | / | 1.0 | / | / | /
CN1/C(=C\C=C2/SC(=S)NC2=O)C(C)(C)c2ccccc21 | 0.0 | 9.0 | 16.7 | 1.4 | 19.8
CC(=O)c1cccc(Oc2cc(NN3CCCCC3)c([N+](=O)[O-])cc2[N+](=O)[O-])c1 | 5.6 | 45.0* | 5.0 | -2.2 | 24.4
COc1ccc(C(=O)NN=C(C)c2ccccn2)cc1OC | / | 83.3* | / | / | /
COc1ccc(C)cc1NC(=O)CS(=O)(=O)c1cccs1 | / | 7.0 | / | / | /
SMILES | RecA intein inh | PriA SSB inh | CCHF vOTU inh | SARS 3CLpro inh | DUSP3 inh
O=c1ccc(-c2cccc([N+](=O)[O-])c2)nn1Cc1c(F)cccc1Cl | / | 13.0 | / | / | /
COC(=O)c1ccccc1NC1=CC(=NS(=O)(=O)c2cccs2)c2ccccc2C1=O | / | 30.3 | / | / | /
COc1ccc2c(c1)-c1c(ssc1=S)C(C)(C)N2C(=O)CSC1=NCCS1 | 24.3 | -13.6 | -1.9 | 6.5 | 13.2
COc1cc(OC)c2c(-c3ccccc3)cc(=O)oc2c1C(CCN1CCCC1)c1ccc2c(c1)OCO2 (centres undefined) | 8.9 | 16.9 | 1.0 | / | 22.5
Clc1ccc(/C=N/Nc2nn[nH]n2)cc1 | 2.7 | / | -1.2 | 0.6 | 53.8*
Cc1ccc(NC(=O)C(=O)NCc2cccs2)c([N+](=O)[O-])c1 | / | 56.0* | / | / | /
O=C(CSc1n[nH]c(-c2ccccn2)n1)Nc1cccc(Cl)c1 | -3.8 | 87.9* | -2.4 | -4.4 | 22.6
O=C(O)CCN1C(=O)/C(=C\c2ccncc2)SC1=S | 0.4 | 4.4 | 0.7 | 1.0 | 10.3
O=C(c1ccc(Cl)s1)N1CCC(CSCc2ccco2)CC1 | / | -26.0 | / | / | /
Cc1ccc(-n2nc(C)c(NS(=O)(=O)c3ccccc3)c2C)cc1C | 0.4 | -3.4 | -8.9 | 4.3 | -1.7
CCOc1ccc(-c2cn3c(CC(=O)NCc4ccccc4OC)csc3n2)cc1 | / | 14.0 | / | / | /
O=C(/C=C/c1ccc([N+](=O)[O-])s1)Nc1cccc(-c2nc3ccccc3[nH]2)c1 | / | 21.0 | / | / | /
Cn1c(SCC(=O)Nc2cccc(C(F)(F)F)c2)nnc1-c1ccc(=O)n(C)c1 | / | -5.0 | / | / | /
CCc1cc(=O)[nH]c(-n2nc(C)cc2NC(=O)COC)n1 | / | 39.0* | / | / | /
COc1ccc(S(=O)(=O)Nc2c(C(=O)O)[nH]c3ccc(OC)cc23)c(OC)c1 | 15.7 | 106.4* | -2.3 | -40.1 | 14.2
Cc1cc2cc(C#N)c(NCCNC(=S)NCCCN3CCOCC3)nc2cc1C | -39.8 | 1.4 | -26.9 | 9.6 | 59.9*
Oc1cccnc1N=Cc1c(O)ccc2ccccc12 | / | 58.0* | / | / | /
CCOc1ccc(-c2ccc(=O)n(CCNS(C)(=O)=O)n2)cc1 | / | -3.0 | / | / | /
COc1cc2ccccc2cc1C(=O)N(CCN(C)C)c1nc2c(OC)ccc(OC)c2s1 | 6.3 | 46.0* | -3.2 | -8.9 | -7.0
O=C(CCC1CCCN(C(=O)c2cc(C3CC3)[nH]n2)C1)N1CCN(c2ccccn2)CC1 (centres undefined) | -5.3 | 1.6 | -12.4 | -4.1 | 51.6*
COc1cccc(-c2ccc(=O)n(CC(=O)Nc3cccc(C)c3C)n2)c1 | / | 0.0 | / | / | /
CCOc1ccc(NCc2ccc(O)c3ncccc23)cc1 | / | 19.0 | / | / | /
Cc1ccc(NC(=O)c2ccccc2)c([N+](=O)[O-])c1 | / | 57.2* | / | / | /
COc1ccc(C2NC(=O)c3ccccc3O2)cc1OC (centres undefined) | -1.0 | -6.2 | -5.7 | -8.3 | -0.1
CN(C(=O)CSc1nc(-c2ccccc2)cn1N)C(c1ccccc1)c1ccccc1 | 7.6 | 50.0* | -13.2 | 0.5 | 6.5
COc1ccc2nc(N=Cc3c(C)[nH]n(-c4ccc(C)cc4C)c3=O)sc2c1 | / | 47.8* | / | / | /
CC(C)CC(=O)N1CCN(c2ccc([N+](=O)[O-])c(NCc3ccccc3)c2)CC1 | 7.3 | 27.4 | 30.9* | 2.2 | /
CC(c1ccccn1)C(C)(O)C(C)c1ccccn1 (centres undefined) | / | -6.8 | 3.6 | / | /
CCC(=O)Nc1nnc(S(=O)(=O)N2c3ccccc3CC2C)s1 (centres undefined) | -2.5 | 100.5* | -5.3 | 2.8 | -6.2
